Source: the supplement of paper PMC3334620
The full ranking holds about 33,000 sequences; the median of “E-score (-0.5 to 0.5)” is about -0.036, and the highest 2% start at about 0.37. This excerpt belongs to a sample that is enriched for the highest values.

target: T1, Yer064c (UniProt P40041); assay: PBM E-score (8-mer binding enrichment) (E-score (-0.5 to 0.5)); higher = stronger / more preferred TF binding; settings: protein concentration: 200 nM; construct: GST-full length
T1 sequence: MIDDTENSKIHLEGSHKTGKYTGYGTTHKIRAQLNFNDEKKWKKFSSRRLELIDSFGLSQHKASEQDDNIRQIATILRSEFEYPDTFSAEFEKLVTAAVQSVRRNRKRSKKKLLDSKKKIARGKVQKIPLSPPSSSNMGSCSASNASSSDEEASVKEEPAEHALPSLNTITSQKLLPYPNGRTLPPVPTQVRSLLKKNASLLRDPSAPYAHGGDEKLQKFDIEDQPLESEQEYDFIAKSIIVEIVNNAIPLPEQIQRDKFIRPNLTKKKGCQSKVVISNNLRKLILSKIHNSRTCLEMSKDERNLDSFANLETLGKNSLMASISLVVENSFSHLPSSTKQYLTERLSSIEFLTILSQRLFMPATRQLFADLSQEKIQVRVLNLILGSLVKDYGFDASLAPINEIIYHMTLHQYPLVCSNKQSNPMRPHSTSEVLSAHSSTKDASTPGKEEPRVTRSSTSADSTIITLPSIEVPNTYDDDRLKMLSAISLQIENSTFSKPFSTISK
Experimental: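 Universal 'all 10-mer' protein binding microarrays (Agilent AMADID 015681) probed with GST-tagged S. cerevisiae TFs (full-length or DBD) made by in vitro transcription/translation (PURExpress), about 100-200 nM. Bound TF was detected with fluorescent anti-GST. Each ungapped 8-mer (which stands for itself and its reverse complement) is scored by the PBM enrichment score (E-score), a modified Wilcoxon-Mann-Whitney statistic from -0.5 to +0.5, computed with the Universal PBM Analysis Suite. Scale: above 0.35 generally sequence-specific binding.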

Row | Sequence | PBM E-score
1 | CCTCACCG | -0.033
2 | AACTTTGC | -0.113
3 | AGAATCCC | 0.0788
4 | ACCGATCT | -0.255
5 | CCATCCCA | 0.0189
6 | TCAATCAA | 0.281
7 | GCTCATAA | 0.136
8 | AGTCGTAC | 0.399
9 | CCTCACGA | -0.0431
10 | ATTCGCGA | 0.122
11 | CCGACTCC | 0.339
12 | AACTGGCT | -0.28
13 | CTAATCAC | 0.393
14 | ACCATGAT | 0.217
15 | AAGTCAGT | 0.362
16 | GACTTATA | 0.387
17 | CGTTAGTA | 0.0645
18 | GCTGACTA | 0.467
19 | ATACCCGA | -0.0409
20 | CTTAGTCC | 0.37
21 | ATTCCTAA | 0.183
22 | GATTATGC | 0.112
23 | ACAAGACG | -0.027
24 | ATACTCAT | 0.371
25 | ATTAATCA | 0.441

Row | Sequence | PBM E-score
26 | CGTCTTAG | -0.188
27 | TATTCCCA | 0.00714
28 | AATCATAG | 0.433
29 | CGTGTATA | 0.0534
30 | ATTAGAAT | 0.186
31 | ATTGGACA | -0.0986
32 | AAGGGGCC | -0.145
33 | AATAGGCT | -0.0339
34 | CCTGACGA | 0.115
35 | GGTCTTCA | -0.144
36 | AAAATATA | 0.102
37 | TCGTCACA | -0.0543
38 | AGTCAGTC | 0.442
39 | AATCATAC | 0.451
40 | ATTCAGCG | -0.0722
41 | CGACTATC | 0.359
42 | CTAGTAAG | 0.0365
43 | AATACCAC | -0.172
44 | GAGCCATA | 0.366
45 | AGCAGGTA | -0.131
46 | ACGCGAGC | -0.0659
47 | GGGACTTA | -0.0167
48 | AAGGCATA | -0.129
49 | CGTCAGCC | -0.135
50 | GCGCTTTA | -0.161

Row | Sequence | PBM E-score
51 | GGGAGTAA | 0.00383
52 | CACCAACC | -0.0246
53 | CCAGAAAG | 0.0675
54 | GGAGTCCA | 0.243
55 | AAATGAGG | -0.229
56 | CGGAGTCA | 0.477
57 | CTTAACCA | 0.197
58 | ACGAGAGC | -0.143
59 | ATAGTCAG | 0.454
60 | ATCACATC | 0.143
61 | CTGTCATA | 0.0424
62 | ACACCCAA | -0.0135
63 | AAGGTAGA | -0.209
64 | GCAACTAA | 0.0789
65 | GCTACCAA | -0.00248
66 | AAAAGTCA | 0.374
67 | GCAAAGCC | -0.263
68 | GAATGAGA | 0.0143
69 | GCGATAAC | -0.135
70 | ATTAAGGA | 0.176
71 | ACTCAATC | 0.404
72 | AACTCATT | 0.2
73 | CCGACTAA | 0.358
74 | GCAGAACC | -0.118
75 | AGACTAAG | 0.383

Row | Sequence | PBM E-score
76 | AGGGACTA | 0.222
77 | GGAGGACC | -0.37
78 | GGTGTCGA | 0.046
79 | ACCAGCGG | -0.133
80 | GTGGTGGA | -0.14
81 | CACTAACA | 0.0977
82 | CGAGACAC | 0.13
83 | ACGATTAG | 0.152
84 | CAGTGGTC | 0.0376
85 | AAGATGCC | -0.214
86 | AGATGATA | 0.0471
87 | GCAAGTCA | 0.361
88 | ATAGTCGC | 0.389
89 | GATGAGTA | 0.429
90 | AAGTGATG | 0.0804
91 | CACTATAA | -0.0109
92 | ATGAGTAC | 0.415
93 | TCTCCCCA | -0.153
94 | CCGCCAAG | -0.149
95 | AATGGAGA | -0.0502
96 | GATGTGGA | 0.0614
97 | ATGAATCG | 0.355
98 | GGGACTAC | 0.228
99 | GCGACTAC | 0.391
100 | ACAAGACT | 0.37

Row | Sequence | PBM E-score
101 | CCCTCCAA | -0.12
102 | CTCTTTGC | -0.0733
103 | CTAGAGTA | 0.138
104 | AACTCGAC | 0.0909
105 | ACATGACA | 0.155
106 | ACGAATCA | 0.404
107 | AAGAGTGG | -0.242
108 | AATTAGTG | 0.0657
109 | CCCGGCGG | -0.182
110 | ATCCATTC | 0.0758
111 | CGTCAAAA | -0.0525
112 | CCACTAAA | -0.0544
113 | CAGTCGTA | 0.265
114 | CATGAATA | 0.178
115 | CGACTACC | 0.383
116 | CATAGTCG | 0.374
117 | CGTCACAG | -0.031
118 | AGTTTTGC | 0.0632
119 | CAGTGATC | 0.0804
120 | CGTAATCA | 0.42
121 | CCTGGCAC | -0.304
122 | AATCAGCG | 0.344
123 | CAGGATAA | -0.208
124 | ATCGTGAG | 0.124
125 | GGACTTAA | 0.188

Row | Sequence | PBM E-score
126 | CTCTGTCC | -0.14
127 | GCCCTAGA | -0.316
128 | AGACCAAA | 0.0161
129 | CATGAGTA | 0.341
130 | TAGTCGAA | 0.243
131 | ATTCATTC | 0.122
132 | CTCCGTGC | -0.156
133 | AGTCGTAT | 0.379
134 | GGAGTACA | 0.129
135 | GGGAGTTA | -0.0443
136 | ACTCTCAG | 0.125
137 | GAGGCGGA | -0.0783
138 | TGGCTAAA | 0.306
139 | CATCACGA | 0.132
140 | CACGAGTC | 0.39
141 | ATGATACA | 0.246
142 | AGTCAGTA | 0.42
143 | TACTAGGA | 0.0896
144 | CCAGTCAG | 0.248
145 | AGTAGTAA | 0.156
146 | CGGTTGAC | 0.0774
147 | CGAATCAC | 0.4
148 | ATTCACGG | 0.196
149 | CATGATTC | 0.457
150 | ACTATCTC | 0.212

Row | Sequence | PBM E-score
151 | CCTTCCCA | -0.0175
152 | AACTATGC | -0.153
153 | AAACGATG | -0.0198
154 | ATGTCTCC | 0.216
155 | TAAAGTCA | 0.413
156 | CAGTCAAA | 0.254
157 | AGGACTAT | 0.31
158 | ACATGAGC | 0.046
159 | GGGAGCCA | -0.00881
160 | ACTCAGCT | 0.216
161 | GTAGCCAA | -0.0169
162 | CTGACTTA | 0.407
163 | CTGATTGA | 0.305
164 | GTTAATTA | 0.0895
165 | AAGGACTA | 0.375
166 | CACGACAC | -0.043
167 | CTTAGTTC | 0.0883
168 | GACTATGC | 0.397
169 | AAGAGTCT | 0.355
170 | ACAATCAT | 0.385
171 | GATCACGC | 0.18
172 | AAAGACAT | -0.156
173 | AACTCGCC | -0.0941
174 | AGAGACAA | -0.175
175 | ATGACTGA | 0.464

Row | Sequence | PBM E-score
176 | CCATCCTA | 0.0627
177 | CCGCGGAC | -0.0248
178 | CGCTGCTA | -0.211
179 | CTAGTCAA | 0.383
180 | CCTCATGA | 0.16
181 | AACCAGTC | 0.171
182 | AACTATCA | 0.104
183 | CCAGATGC | 0.0961
184 | AACTAGCG | -0.119
185 | CATGATCC | 0.0741
186 | ACTTTCTG | 0.208
187 | ATCGCCTG | -0.012
188 | ATCGGAGC | -0.0582
189 | GATTCAAC | 0.385
190 | ACGGATGG | 0.0552
191 | CAGACCGC | -0.0824
192 | CACTCGTA | -0.0316
193 | AACTCGTA | -0.019
194 | AGTAGTCC | 0.302
195 | AGATGTCG | -0.0862
196 | ACTCTTAT | 0.241
197 | ACAGACTA | 0.0746
198 | CTAAGTCA | 0.449
199 | GACTCTGC | 0.376
200 | CATCATTC | 0.0981

Row | Sequence | PBM E-score
201 | AATGGCAC | -0.231
202 | GTACTCAC | 0.387
203 | GCTAATCC | -0.145
204 | CGACTCAC | 0.468
205 | CATGACTA | 0.491
206 | GCAGTCCC | -0.00282
207 | AGTCACGA | 0.466
208 | CTCCTCGA | 0.0215
209 | GTCGGCGA | 0.141
210 | ATCTCAGA | -0.113
211 | TAGGCGAA | -0.0147
212 | CTCTTGCA | 0.00318
213 | ATGTACTG | 0.0673
214 | GTTGTCGA | -0.158
215 | ATGTAATC | 0.291
216 | CAGTCTTA | 0.278
217 | GAAGTCAA | 0.357
218 | AACTCACG | 0.211
219 | ATGGTTAA | 0.391
